# Legend:
# Assay in all cases: DAPPL (digital affinity profiling via proximity ligation, sequencing); 10 mM Tris-HCl pH 7.5, 50 mM NaCl, 1 mM DTT, 4% glycerol, room temperature, 30 min; GST-TFs on glutathione beads, 16-mer random dsDNA library, 0.1% formaldehyde crosslink after washing; high values mean tight binding
# [1] = biological target: T1, FEV (Homo sapiens, UniProt Q99581 1-238); details: protein: recombinant; tags: N-terminal GST; dsDNA, one strand shown
# T1 sequence: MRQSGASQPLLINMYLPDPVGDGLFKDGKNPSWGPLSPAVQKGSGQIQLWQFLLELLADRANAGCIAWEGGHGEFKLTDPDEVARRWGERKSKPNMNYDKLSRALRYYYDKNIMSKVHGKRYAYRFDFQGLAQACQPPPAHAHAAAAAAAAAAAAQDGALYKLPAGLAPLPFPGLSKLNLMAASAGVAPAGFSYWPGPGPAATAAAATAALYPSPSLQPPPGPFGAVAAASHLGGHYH
# Summary of the method: (§1)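 In yeast, human transcription factors were expressed with a GST fusion, then pulled down on glutathione beads and given DNA barcodes. Pooled with a tag-only sample, they were exposed to 200 nmole of a 16-mer random double-stranded DNA library (Tris/NaCl/DTT/glycerol buffer, room temperature, 30 min), washed, crosslinked with 0.1% formaldehyde, proximity-ligated using BsaI/T4 ligase for 1 h at 37 °C, PCR-amplified and read on an Illumina NextSeq500. Each hexamer's frequency of reads for a factor, divided by the matching frequency for the tag-only sample, gives the binding signal.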
# [2] = biological target: ETV5 (Homo sapiens, UniProt P41161 1-510); details: protein: recombinant; tags: N-terminal GST; dsDNA, one strand shown
# Summary of the method: as §1
# [3] = biological target: HSF1 (Homo sapiens, UniProt Q00613 1-529); details: protein: recombinant; tags: N-terminal GST; chain copies: 3; dsDNA, one strand shown
# Summary of the method: as §1
# [4] = biological target: T2, SPIC (Homo sapiens, UniProt Q8N5J4 1-248); details: protein: recombinant; tags: N-terminal GST; dsDNA, one strand shown
# T2 sequence: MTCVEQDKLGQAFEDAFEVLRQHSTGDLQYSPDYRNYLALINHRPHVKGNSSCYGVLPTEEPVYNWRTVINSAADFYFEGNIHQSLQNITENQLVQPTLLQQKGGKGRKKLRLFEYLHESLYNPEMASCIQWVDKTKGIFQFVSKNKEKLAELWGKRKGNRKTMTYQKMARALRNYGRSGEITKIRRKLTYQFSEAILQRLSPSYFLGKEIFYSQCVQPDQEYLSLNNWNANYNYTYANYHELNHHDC
# Summary of the method: as §1
# [5] = biological target: ELF4 (Homo sapiens, UniProt Q99607 1-663); details: protein: recombinant; tags: N-terminal GST; dsDNA, one strand shown
# Summary of the method: as §1
# [6] = biological target: T3, ELK4 (Homo sapiens, UniProt P28324-2 1-405); details: protein: recombinant; tags: N-terminal GST; dsDNA, one strand shown
# T3 sequence: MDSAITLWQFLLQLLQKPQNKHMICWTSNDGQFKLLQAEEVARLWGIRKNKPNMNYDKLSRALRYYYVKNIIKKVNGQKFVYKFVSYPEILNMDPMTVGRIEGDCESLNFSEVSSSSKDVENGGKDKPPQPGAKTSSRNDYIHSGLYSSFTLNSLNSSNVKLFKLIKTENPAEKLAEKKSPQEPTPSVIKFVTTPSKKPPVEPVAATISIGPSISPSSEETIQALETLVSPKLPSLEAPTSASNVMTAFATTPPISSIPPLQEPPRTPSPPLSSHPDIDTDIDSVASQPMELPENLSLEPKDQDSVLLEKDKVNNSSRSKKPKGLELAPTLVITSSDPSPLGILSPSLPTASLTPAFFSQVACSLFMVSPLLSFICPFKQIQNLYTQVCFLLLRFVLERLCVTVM
# Summary of the method: as §1
# [7] = biological target: T4, ETV2 (Homo sapiens, UniProt O00321 1-342); details: protein: recombinant; tags: N-terminal GST; dsDNA, one strand shown
# T4 sequence: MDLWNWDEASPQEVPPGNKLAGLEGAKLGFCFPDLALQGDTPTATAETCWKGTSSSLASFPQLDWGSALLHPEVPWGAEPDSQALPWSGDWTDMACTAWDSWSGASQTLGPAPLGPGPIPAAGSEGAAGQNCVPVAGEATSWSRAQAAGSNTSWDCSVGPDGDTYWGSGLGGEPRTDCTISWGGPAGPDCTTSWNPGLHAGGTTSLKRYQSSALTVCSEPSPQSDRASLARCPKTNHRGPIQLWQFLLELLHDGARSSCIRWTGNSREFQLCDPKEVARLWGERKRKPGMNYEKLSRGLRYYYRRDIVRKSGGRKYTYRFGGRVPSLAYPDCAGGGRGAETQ
# Summary of the method: as §1
# [8] = biological target: T5, ELF3 (Homo sapiens, UniProt P78545 1-371); details: protein: recombinant; tags: N-terminal GST; dsDNA, one strand shown
# T5 sequence: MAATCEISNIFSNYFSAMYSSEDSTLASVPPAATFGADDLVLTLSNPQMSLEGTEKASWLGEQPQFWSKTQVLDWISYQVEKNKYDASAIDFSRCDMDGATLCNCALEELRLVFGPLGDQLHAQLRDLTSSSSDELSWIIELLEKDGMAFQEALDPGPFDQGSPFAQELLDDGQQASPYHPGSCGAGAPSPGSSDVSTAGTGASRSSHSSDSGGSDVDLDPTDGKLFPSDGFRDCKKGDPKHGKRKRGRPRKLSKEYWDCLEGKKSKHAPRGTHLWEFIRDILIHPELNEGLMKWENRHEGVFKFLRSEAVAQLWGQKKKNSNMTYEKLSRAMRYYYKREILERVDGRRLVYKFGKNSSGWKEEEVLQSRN
# Summary of the method: as §1
# [9] = biological target: CRX (Homo sapiens, UniProt O43186 1-299); details: protein: recombinant; tags: N-terminal GST; dsDNA, one strand shown
# Summary of the method: as §1
# [10] = biological target: ETV1 (Homo sapiens, UniProt P50549 1-477); details: protein: recombinant; tags: N-terminal GST; dsDNA, one strand shown
# Summary of the method: as §1
# [11] = biological target: T6, ERF (Homo sapiens, UniProt P50548 1-548); details: protein: recombinant; tags: N-terminal GST; dsDNA, one strand shown
# T6 sequence: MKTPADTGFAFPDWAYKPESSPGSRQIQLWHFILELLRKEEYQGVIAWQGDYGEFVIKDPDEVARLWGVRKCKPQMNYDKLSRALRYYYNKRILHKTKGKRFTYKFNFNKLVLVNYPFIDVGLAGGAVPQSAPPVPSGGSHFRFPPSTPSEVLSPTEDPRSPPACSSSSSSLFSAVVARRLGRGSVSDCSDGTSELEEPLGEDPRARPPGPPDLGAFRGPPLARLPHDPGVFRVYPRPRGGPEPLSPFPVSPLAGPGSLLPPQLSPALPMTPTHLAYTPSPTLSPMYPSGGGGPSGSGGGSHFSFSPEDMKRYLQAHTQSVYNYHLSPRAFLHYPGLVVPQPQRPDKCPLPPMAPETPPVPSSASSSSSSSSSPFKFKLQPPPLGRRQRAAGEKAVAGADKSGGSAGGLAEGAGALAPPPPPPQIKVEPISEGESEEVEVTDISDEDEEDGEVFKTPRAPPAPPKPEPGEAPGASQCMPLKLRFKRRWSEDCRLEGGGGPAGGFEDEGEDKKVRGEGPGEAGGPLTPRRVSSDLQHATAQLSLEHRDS
# Summary of the method: as §1
# [12] = biological target: T7, ETV3L (Homo sapiens, UniProt Q6ZN32 1-361); details: protein: recombinant; tags: N-terminal GST; dsDNA, one strand shown
# T7 sequence: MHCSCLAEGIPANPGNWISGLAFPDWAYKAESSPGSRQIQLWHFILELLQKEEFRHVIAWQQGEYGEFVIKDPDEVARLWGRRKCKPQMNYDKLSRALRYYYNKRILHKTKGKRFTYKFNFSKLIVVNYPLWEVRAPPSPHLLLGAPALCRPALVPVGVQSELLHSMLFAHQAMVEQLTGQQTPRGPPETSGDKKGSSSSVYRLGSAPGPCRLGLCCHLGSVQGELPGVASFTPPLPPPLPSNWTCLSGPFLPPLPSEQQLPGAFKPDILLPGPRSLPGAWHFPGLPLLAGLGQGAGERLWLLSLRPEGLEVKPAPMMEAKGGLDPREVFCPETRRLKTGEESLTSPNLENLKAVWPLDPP
# Summary of the method: as §1
# [13] = biological target: T8, ETS2 (Homo sapiens, UniProt P15036 1-469); details: protein: recombinant; tags: N-terminal GST; dsDNA, one strand shown
# T8 sequence: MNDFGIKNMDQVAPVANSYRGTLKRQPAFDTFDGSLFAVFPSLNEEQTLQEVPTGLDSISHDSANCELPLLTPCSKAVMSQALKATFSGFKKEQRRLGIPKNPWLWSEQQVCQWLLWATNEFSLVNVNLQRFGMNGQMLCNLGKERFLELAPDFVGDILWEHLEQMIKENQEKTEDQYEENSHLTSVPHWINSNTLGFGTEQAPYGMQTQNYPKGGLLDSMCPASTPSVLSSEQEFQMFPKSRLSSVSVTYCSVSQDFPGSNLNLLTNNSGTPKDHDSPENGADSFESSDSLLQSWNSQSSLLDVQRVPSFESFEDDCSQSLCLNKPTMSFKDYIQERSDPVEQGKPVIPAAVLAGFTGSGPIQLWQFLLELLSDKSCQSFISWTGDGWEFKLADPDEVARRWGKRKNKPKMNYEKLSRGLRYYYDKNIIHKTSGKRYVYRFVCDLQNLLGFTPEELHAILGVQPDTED
# Summary of the method: as §1
# [14] = biological target: T9, SPDEF (Homo sapiens, UniProt O95238 1-335); details: protein: recombinant; tags: N-terminal GST; dsDNA, one strand shown
# T9 sequence: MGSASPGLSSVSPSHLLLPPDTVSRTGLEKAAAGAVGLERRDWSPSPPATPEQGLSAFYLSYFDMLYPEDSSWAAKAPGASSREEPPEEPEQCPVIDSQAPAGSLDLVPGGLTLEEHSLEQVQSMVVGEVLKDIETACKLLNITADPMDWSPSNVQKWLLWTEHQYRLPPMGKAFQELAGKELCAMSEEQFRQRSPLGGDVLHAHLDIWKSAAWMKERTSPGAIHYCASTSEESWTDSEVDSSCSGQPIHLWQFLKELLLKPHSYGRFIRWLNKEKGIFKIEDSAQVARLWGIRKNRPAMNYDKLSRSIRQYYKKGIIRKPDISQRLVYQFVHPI
# Summary of the method: as §1
# [15] = biological target: T10, ETV7 (Homo sapiens, UniProt Q9Y603 1-341); details: protein: recombinant; tags: N-terminal GST; dsDNA, one strand shown
# T10 sequence: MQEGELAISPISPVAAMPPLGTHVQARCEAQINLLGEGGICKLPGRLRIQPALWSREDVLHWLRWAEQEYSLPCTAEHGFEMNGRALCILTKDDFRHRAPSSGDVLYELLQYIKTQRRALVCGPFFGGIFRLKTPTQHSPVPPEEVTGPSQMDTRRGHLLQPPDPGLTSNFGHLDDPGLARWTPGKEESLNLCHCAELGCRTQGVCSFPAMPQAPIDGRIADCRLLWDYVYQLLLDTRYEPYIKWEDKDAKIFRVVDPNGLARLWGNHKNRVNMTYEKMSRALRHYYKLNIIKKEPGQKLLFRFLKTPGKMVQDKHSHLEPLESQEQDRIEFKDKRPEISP
# Summary of the method: as §1
# [16] = biological target: T11, ELF5 (Homo sapiens, UniProt Q9UKW6-2 1-255); details: protein: recombinant; tags: N-terminal GST; dsDNA, one strand shown
# T11 sequence: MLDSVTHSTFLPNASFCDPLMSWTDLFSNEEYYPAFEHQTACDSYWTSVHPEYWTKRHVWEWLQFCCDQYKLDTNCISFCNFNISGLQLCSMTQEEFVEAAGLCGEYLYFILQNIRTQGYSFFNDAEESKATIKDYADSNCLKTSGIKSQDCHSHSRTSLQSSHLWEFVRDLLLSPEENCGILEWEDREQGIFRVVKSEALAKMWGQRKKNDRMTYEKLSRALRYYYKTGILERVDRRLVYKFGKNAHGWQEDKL
# Summary of the method: as §1
# [17] = biological target: T12, ETV3 (Homo sapiens, UniProt P41162-2 1-143); details: protein: recombinant; tags: N-terminal GST; dsDNA, one strand shown
# T12 sequence: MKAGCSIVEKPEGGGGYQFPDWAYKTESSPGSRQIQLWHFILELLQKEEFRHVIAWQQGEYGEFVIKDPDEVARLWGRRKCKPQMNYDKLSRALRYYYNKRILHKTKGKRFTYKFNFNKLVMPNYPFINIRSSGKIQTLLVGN
# Summary of the method: as §1
# [18] = biological target: ETV6 (Homo sapiens, UniProt P41212 1-452); details: protein: recombinant; tags: N-terminal GST; dsDNA, one strand shown
# Summary of the method: as §1
# Sequence of CRX (O43186 whole entry): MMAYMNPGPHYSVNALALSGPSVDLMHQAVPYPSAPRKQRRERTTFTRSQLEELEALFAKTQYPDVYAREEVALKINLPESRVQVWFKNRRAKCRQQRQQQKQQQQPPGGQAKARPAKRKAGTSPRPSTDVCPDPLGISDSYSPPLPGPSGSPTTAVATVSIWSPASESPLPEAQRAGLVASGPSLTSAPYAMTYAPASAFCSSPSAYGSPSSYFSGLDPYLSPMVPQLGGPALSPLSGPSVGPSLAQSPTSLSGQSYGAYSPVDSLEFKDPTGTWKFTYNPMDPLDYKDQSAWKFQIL
# Sequence of ELF4 (Q99607 whole entry): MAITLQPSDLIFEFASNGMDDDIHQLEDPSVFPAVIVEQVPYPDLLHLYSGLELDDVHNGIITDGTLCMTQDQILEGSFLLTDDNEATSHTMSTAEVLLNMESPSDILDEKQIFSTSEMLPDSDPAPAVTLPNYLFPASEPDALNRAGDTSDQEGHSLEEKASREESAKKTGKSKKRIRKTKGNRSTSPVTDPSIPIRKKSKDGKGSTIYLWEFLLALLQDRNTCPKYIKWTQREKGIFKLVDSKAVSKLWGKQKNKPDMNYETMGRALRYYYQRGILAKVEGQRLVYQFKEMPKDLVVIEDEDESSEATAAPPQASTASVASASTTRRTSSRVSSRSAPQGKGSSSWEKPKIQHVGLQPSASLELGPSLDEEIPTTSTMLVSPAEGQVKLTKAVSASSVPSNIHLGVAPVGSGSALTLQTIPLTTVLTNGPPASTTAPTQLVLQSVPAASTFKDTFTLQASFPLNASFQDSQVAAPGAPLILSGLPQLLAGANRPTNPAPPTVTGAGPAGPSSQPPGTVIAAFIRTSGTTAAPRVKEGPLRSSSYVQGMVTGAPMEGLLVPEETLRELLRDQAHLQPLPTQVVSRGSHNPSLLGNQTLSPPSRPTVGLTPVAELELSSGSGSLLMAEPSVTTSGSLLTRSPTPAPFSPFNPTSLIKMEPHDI
# Sequence of ETV5 (P41161 whole entry): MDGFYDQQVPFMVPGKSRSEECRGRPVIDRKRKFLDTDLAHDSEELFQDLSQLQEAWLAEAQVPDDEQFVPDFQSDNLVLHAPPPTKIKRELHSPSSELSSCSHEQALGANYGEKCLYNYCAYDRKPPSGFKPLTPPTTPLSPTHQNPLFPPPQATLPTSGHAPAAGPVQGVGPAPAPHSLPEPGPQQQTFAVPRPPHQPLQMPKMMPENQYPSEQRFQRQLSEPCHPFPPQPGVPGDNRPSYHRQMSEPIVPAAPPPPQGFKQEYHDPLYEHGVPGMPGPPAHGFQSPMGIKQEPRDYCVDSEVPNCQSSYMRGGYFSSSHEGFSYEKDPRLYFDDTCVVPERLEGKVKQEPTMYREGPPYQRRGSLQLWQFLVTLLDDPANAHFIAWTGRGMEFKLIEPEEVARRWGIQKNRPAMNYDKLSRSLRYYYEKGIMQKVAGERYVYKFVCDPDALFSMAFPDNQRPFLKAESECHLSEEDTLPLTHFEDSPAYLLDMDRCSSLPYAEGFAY
# Sequence of HSF1 (Q00613 whole entry): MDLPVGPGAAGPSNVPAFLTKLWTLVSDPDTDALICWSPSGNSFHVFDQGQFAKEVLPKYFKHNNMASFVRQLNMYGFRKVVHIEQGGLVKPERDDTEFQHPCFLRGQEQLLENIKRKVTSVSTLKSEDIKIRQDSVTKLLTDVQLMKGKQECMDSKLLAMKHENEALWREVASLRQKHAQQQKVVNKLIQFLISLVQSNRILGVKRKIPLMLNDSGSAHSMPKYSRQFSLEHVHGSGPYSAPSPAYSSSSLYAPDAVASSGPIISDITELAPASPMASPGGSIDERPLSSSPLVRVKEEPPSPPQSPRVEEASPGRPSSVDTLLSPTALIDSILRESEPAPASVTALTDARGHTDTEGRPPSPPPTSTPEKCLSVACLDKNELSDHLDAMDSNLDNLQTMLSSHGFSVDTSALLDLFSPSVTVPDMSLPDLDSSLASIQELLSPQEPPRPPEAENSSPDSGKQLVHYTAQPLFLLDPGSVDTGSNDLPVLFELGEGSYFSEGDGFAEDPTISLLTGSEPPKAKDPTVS
# Sequence of ETV1 (P50549 whole entry): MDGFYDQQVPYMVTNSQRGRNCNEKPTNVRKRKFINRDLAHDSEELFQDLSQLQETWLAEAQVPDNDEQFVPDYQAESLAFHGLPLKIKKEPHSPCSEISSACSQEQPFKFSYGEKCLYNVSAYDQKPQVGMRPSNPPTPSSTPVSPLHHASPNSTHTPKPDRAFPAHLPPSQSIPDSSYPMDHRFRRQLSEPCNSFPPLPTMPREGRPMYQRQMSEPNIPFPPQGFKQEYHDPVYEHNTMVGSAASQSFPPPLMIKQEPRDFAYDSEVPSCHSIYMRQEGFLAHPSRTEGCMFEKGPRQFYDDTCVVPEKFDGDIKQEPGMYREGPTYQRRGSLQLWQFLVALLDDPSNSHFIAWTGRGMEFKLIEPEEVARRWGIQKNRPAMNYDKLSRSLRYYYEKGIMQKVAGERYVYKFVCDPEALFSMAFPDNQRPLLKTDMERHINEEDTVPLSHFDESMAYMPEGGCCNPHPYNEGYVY
# Sequence of ETV6 (P41212 whole entry): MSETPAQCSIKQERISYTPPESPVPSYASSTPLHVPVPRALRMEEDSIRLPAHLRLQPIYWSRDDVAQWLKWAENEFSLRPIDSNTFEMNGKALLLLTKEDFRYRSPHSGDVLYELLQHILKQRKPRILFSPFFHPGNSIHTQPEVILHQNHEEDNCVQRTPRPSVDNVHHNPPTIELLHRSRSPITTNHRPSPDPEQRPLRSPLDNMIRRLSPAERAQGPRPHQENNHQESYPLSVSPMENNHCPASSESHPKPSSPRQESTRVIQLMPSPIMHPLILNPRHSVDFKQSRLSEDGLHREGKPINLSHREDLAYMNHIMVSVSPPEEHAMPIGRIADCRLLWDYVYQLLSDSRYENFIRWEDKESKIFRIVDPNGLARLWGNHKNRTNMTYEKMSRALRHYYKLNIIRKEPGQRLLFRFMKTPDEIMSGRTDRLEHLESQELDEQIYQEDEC
sequence,measurement,setting,value
CTCGTA,binding signal,[1],"1.33 fold enrichment (6-mer frequency, TF over GST control)"
same,binding signal,[2],"1.29 fold enrichment (6-mer frequency, TF over GST control)"
same,binding signal,[3],"1.77 fold enrichment (6-mer frequency, TF over GST control)"
same,binding signal,[4],"1.25 fold enrichment (6-mer frequency, TF over GST control)"
same,binding signal,[5],"1.35 fold enrichment (6-mer frequency, TF over GST control)"
same,binding signal,[6],"1.16 fold enrichment (6-mer frequency, TF over GST control)"
same,binding signal,[7],"1.44 fold enrichment (6-mer frequency, TF over GST control)"
same,binding signal,[8],"1.39 fold enrichment (6-mer frequency, TF over GST control)"
same,binding signal,[9],"1.38 fold enrichment (6-mer frequency, TF over GST control)"
same,binding signal,[10],"1.35 fold enrichment (6-mer frequency, TF over GST control)"
same,binding signal,[11],"1.23 fold enrichment (6-mer frequency, TF over GST control)"
same,binding signal,[12],"1.43 fold enrichment (6-mer frequency, TF over GST control)"
same,binding signal,[13],"1.37 fold enrichment (6-mer frequency, TF over GST control)"
same,binding signal,[14],"1.2 fold enrichment (6-mer frequency, TF over GST control)"
same,binding signal,[15],"1.11 fold enrichment (6-mer frequency, TF over GST control)"
same,binding signal,[16],"1.28 fold enrichment (6-mer frequency, TF over GST control)"
same,binding signal,[17],"1.23 fold enrichment (6-mer frequency, TF over GST control)"
same,binding signal,[18],"1.2 fold enrichment (6-mer frequency, TF over GST control)"
